In assay [1] the target is Alpha-galactosidase (Coffea arabica) (UniProt Q42656). In words: Counterscreen for Glucocerebrosidase Inhibitors: qHTS Assay for Coffee Bean alpha-Galactosidase at pH 4.5 (AID 957).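 Note: plate controls were enzyme alone for no effect and no enzyme for full effect.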 The gist of the method: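 Enzyme is added first (2 nM final), then compounds titrated from 0.7 nM to 77 uM, then 80 uM 4-methylumbelliferyl alpha-D-galactopyranoside; after 20 min at room temperature a pH 10 NaOH/glycine stop precedes fluorescence reading at 365/440 nm.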
Alpha-galactosidase (Coffea arabica), sequence (Q42656 whole entry, looked up): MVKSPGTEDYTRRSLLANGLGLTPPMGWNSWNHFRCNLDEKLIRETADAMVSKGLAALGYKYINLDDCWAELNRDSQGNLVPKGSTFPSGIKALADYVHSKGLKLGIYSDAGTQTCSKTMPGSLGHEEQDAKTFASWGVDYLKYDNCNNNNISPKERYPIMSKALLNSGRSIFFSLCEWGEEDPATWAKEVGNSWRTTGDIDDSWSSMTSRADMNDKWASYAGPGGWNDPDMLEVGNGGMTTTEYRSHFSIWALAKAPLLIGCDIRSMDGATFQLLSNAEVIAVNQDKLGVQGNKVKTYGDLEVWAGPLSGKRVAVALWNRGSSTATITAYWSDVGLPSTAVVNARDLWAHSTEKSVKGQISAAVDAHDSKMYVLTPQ

Assay [2] shares this target. As to the kind of experiment: Counterscreen for Glucocerebrosidase Inhibitors: qHTS Assay for Coffee Bean alpha-Galactosidase at pH 5.9 (AID 998).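 Note: plate controls were uninhibited enzyme for no effect and no-enzyme basal signal for full effect.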 The gist of the method:
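Fluorogenic 4-MU substrate hydrolysis, 80 uM substrate and 2 nM coffee bean alpha-galactosidase, pH 5.9 citrate buffer, 20 min at room temperature, then NaOH/glycine stop. Titration 0.7 nM–77 uM, normalized to no-enzyme and enzyme controls, AC50 via Hill equation.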

A short description of assay [3]: Inducers of the Endoplasmic Reticulum Stress Response (ERSR) in human glioma: Validation (AID 504836). Note: 0% is about no effect. In outline: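 ERSR induction read as luciferase luminescence (Bright-Glo, 10 min at room temperature) in stably transfected human U87-MG glioma cells exposed to compounds for 16 h, using GRP78 as sensor.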
A short description of assay [4]: qHTS for Inhibitors of the Functional Ribonucleoprotein Complex (vRNP) of Lassa (LASV) Arenavirus: LASV Primary Screen - GLuc reporter signal (AID 1347082; calls by dose curve; tested in HEK293 reporter line; note: % is set by controls: 0 for no effect and ±100 for the full control effect; nearly all actives have a fitted effect of over 60% in size).
A short description of assay [5]: qHTS for Inhibitors of the Functional Ribonucleoprotein Complex (vRNP) of Lassa (LASV) Arenavirus: Viability assay - alamar blue signal for LASV Primary Screen (AID 1347083; calls by dose curve; tested in HEK293 reporter line; note: % is set by controls: 0 for no effect and ±100 for the full control effect; nearly all actives have a fitted effect of over 80% in size).
Assay [6] in a line: qHTS for Inhibitors of the Functional Ribonucleoprotein Complex (vRNP) of Lymphocytic Choriomeningitis Arenaviruses (LCMV): Viability assay - alamar blue signal for LCMV Primary Screen (AID 1347085; calls by dose curve; tested in HEK293 reporter line; note: % is set by controls: 0 for no effect and ±100 for the full control effect; nearly all actives have a fitted effect of over 80% in size).
Assay [7] has as its target Nucleoprotein (Lymphocytic choriomeningitis virus (strain Armstrong)) (UniProt P09992). As to the kind of experiment: qHTS for Inhibitors of the Functional Ribonucleoprotein Complex (vRNP) of Lymphocytic Choriomeningitis Arenaviruses (LCMV): LCMV Primary Screen - GLuc reporter signal (AID 1347086; calls by dose curve; note: % is set by controls: 0 for no effect and ±100 for the full control effect; nearly all actives have a fitted effect of over 70% in size).
Assay [8] in a line: Primary qHTS for inhibitors of SARS-S pseudo-typed particle cell entry (AID 1479145; calls by dose curve; note: nearly all actives have a fitted effect of over 45% in size).
The nature of assay [9]: Primary qHTS for Huh7 cytotoxicity: counterscreen for inhibitors of MERS-S pseudotyped particle cell entry (AID 1479147; calls by dose curve; note: % is set by controls: 0 for no effect and ±100 for the full control effect). To be noted: outcome: dose series up to 57.1 µM unless noted.
Assay [10] can be described thus: Primary qHTS for inhibitors of MERS-S pseudo-typed particle cell entry (AID 1479149; calls by dose curve; note: nearly all actives have a fitted effect of over 60% in size).
The nature of assay [11]: Primary qHTS for Vero E6 cytotoxicity: counterscreen for inhibitors of SARS-S pseudo-typed particle cell entry (AID 1479150; calls by dose curve). The following applies: outcome: dose series up to 57.1 µM unless noted.
The nature of assay [12]: Cytotoxicity counterscreen for inhibitors of SARS-CoV-2 cell entry (AID 1645845; calls by dose curve; note: % is set by controls: 0 for no effect and ±100 for the full control effect; nearly all actives have a fitted effect of over 50% in size). The gist of the method:
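ATP-content luminescence (ATPLite 1step, 15 min RT) read after 48 h compound exposure of Expi293F cells stably expressing human ACE2; normalized to cells-only wells and media-only wells.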

The nature of assay [13]: Primary qHTS to identify inhibitors of SARS-CoV-2 cell entry (AID 1645846; calls by dose curve; note: nearly all actives have a fitted effect of over 45% in size). To be noted: activity change, negative = inhibition: at 57.1 µM (top of the series) unless noted. In outline:
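Entry measured by luciferase signal 48 h after adding SARS-CoV-2-S pseudotyped MLV particles to HEK293-ACE2 cells preincubated 1 h with compounds. Normalisation: bald particles and spike particles.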

Assay [14] is described as follows: qHTS Assay for Identification of Small Molecule Antagonists for Thrombopoietin (TPO) Signaling Pathway (AID 918). Note: potency is the fitted concentration of half-maximal effect; nearly all actives have a fitted effect of over 60% in size. To be noted: TPO-dependent cell signaling reporter, antagonist mode. In outline:
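Inhibitors of TPO signaling are sought by stimulating IL-3-starved murine Ba/F3 cells (human TPO receptor, Glycoprotein IIb-driven luciferase) with TPO at its EC50 of 26 pM alongside compound. After 24 hrs at 37 C, reporter luminescence is measured.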

Assay [15] in a line: qHTS Assay for Lipid Storage Modulators (AID 1519; calls by dose curve; for activity change, negative = inhibition: % is set by controls: 0 for no effect and ±100 for the full control effect). To be noted: Drosophila S3 cells, BODIPY lipid droplet/cell ratio, laser cytometry, cells loaded with oleic acid. The gist of the method:
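Cells seeded at 5,000 per well were treated with compounds over a concentration series and loaded with oleic acid (400 uM, as added). Lipid droplet fluorescence (488 nm excitation, 500-530 nm channel) was read by laser-scanning cytometry and normalized to 20 uM Triacsin C.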

Assay [16] can be described thus: qHTS for differential inhibitors of proliferation of Plasmodium falciparum line D10 (AID 1877).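 Note: potency is the fitted concentration of half-maximal effect; parasites grown with compound for 72 h before DNA staining.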
A short description of assay [17]: qHTS for differential inhibitors of proliferation of Plasmodium falciparum line W2 (AID 1883).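 Note: potency is the fitted concentration of half-maximal effect; parasites grown with compound for 72 h before lysis and staining.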 The following applies: Potency: Plasmodium falciparum W2 proliferation inhibition.
The target of assay [18] is RecQ-like DNA helicase BLM (Homo sapiens) (UniProt P54132). In words: qHTS Validation Assay for Inhibitors of Bloom's syndrome helicase (BLM) (AID 2364).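 Note: plate controls were DMSO vehicle for no effect and enzyme-free control for full effect.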 In outline:
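Forked 20-bp duplex substrate (200 nM, TAMRA/BHQ-2) plus 2 mM ATP added after 15 min compound preincubation with 50 nM enzyme, pH 8.0, poly(dI-dC) 2.5 ug/ml. Strand separation followed by fluorescence (525/598 nm) over 2 h, normalized to enzyme-free and DMSO controls.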

A short description of assay [19]: Cytometric Cell-Based qHTS for Inhibitors of the mTORC1 Signaling Pathway in MEF (Tsc2-/-, p53-/-) Cells (AID 2660).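 Note: Tsc2 and p53 null MEFs carrying empty vector with compound for 24 h; percent of cells above a phospho-rpS6 to PI ratio cutoff in each well; plate controls were DMSO for no effect and rapamycin for full effect.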 The gist of the method: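 Readout: Alexa-488 phospho-rpS6 (Ser235/236) intensity divided by PI intensity, thresholded against 7.5 nM rapamycin wells and reported as % positive cells. PI cell count served as the viability measure. Compound exposure was 24 hrs at 37 degree Celsius.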

Assay [20] is described as follows: Validation screen for small molecules that induce DNA re-replication in MCF 10A normal breast cells (AID 463097). Note: 0% is about no effect; nearly all actives have a fitted effect of over 60% in size. The gist of the method:
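Read-out is Hoechst total nuclear intensity by fluorescence scanning imager, flagging increased high-DNA-content nuclei. Compounds were incubated with MCF 10A cells for 48 hr (37 C, 5% CO2) before 40 min staining.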

Assay [21] is described as follows: Quantitative high throughput screen for delayed death inhibitors of the malarial parasite plastid, 96 hour incubation (AID 488745). Note: potency is the fitted concentration of half-maximal effect; nearly all actives have a fitted effect of over 70% in size. The gist of the method:
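Readout is firefly luciferase luminescence from an integrated reporter in P. falciparum; lower signal marks inhibited growth. Cultures at 2% hematocrit and 0.1% parasitemia were treated with compound across two generations (96 h, 37 C, 5% CO2).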

Assay [22] has as its target Chromobox protein homolog 1 (Homo sapiens) (UniProt P83916). In words: qHTS Validation Assay for Inhibitors of HP1-beta Chromodomain Interactions with Methylated Histone Tails (AID 488953).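 Note: loss of AlphaScreen luminescence from HP1-beta binding biotinylated H3K9me3 peptide; % is set by controls: 0 for no effect and ±100 for the full control effect; nearly all actives have a fitted effect of over 50% in size.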 In outline:
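Disruption of preformed HP1-beta:H3K9me3 peptide complexes (both 50 nM, PBS pH 7.4 with 0.01% Tween-20) is measured by AlphaScreen after 30 min compound exposure at room temperature, using streptavidin donor and nickel chelate acceptor beads at 10 ug/mL final.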

Assay [23] deals with D(1A) dopamine receptor (Homo sapiens) (UniProt P21728). In words: HTS Assay for Allosteric Agonists of the Human D1 Dopamine Receptor: Primary Screen for Agonists (AID 488981). Note: 0% is about no effect. In outline:
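Calcium flux in an inducible, force-coupled HEK293 Trex D1 line (overnight at 30 C): agonist mode is the 180 s kinetic read after compound; potentiator mode is the following 180 s read after dopamine at EC20.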

The nature of assay [24]: qHTS for Inhibitors of ATXN expression: Validation (AID 588378). Note: potency is the fitted concentration of half-maximal effect; nearly all actives have a fitted effect of over 75% in size. The gist of the method: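 Luciferase luminescence (Bright-Glo) from an ATXN2-FFLuc HEK293 line after 24 h compound exposure at 37 °C, preceded by a CellTiter-Fluor fluorescence viability read. Serial dilutions of a reference ATXN2 inhibitor and a luciferase inhibitor served as controls.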
Assay [25] has as its target Arylsulfatase A (Homo sapiens) (UniProt P15289). In words: qHTS screen for enhancers of Arylsulfatase A (ASA1): LOPAC Validation Assay (AID 720538). The gist of the method:
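Enhancer assay in patient-derived MLD fibroblasts carrying ASA-I179S: 48 h compound exposure at 37 C, then 14 h room-temperature pNCS turnover (0.5 mM final) in lysis buffer. Read by fluorescence at 525/598 nm after NaOH stop.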

Assay [26] in a line: Primary qHTS for small molecule stabilizers of the endoplasmic reticulum resident proteome: Secreted ER Calcium Modulated Protein (SERCaMP) assay (AID 1508630). Note: % is set by controls: 0 for no effect and ±100 for the full control effect. In outline:
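The SH-SY5Y reporter protocol was run at 3 concentrations up to 38.3 uM (primary) or 11 concentrations (follow-up): 16 h compound, 100 nM thapsigargin for 4 h, then extracellular luciferase luminescence.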

The target of assay [27] is Cytochrome P450 3A4 (Homo sapiens) (UniProt P08684). As to the kind of experiment: qHTS Assay for Inhibitors and Substrates of Cytochrome P450 3A4 (AID 884). Note: % is set by controls: 0 for no effect and ±100 for the full control effect; nearly all actives have a fitted effect of over 50% in size. In outline:
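Luminescent readout of luciferin produced by CYP3A4 (20 nM) dealkylation of Luciferin-PPXE, 25 uM (its KM). NADPH-driven reaction ran 60 min at RT after 10 min compound preincubation; data scaled to 57 uM ketoconazole as 100% inhibition.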

Assay [28] deals with Ubiquitin carboxyl-terminal hydrolase 1 (Homo sapiens) (UniProt O94782). In words: Inhibitors of USP1/UAF1: Pilot qHTS (AID 504865).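 Note: rhodamine fluorescence freed from ubiquitin-rhodamine substrate followed over time; top concentration of the series differs between compounds; % is set by controls: 0 for no effect and ±100 for the full control effect; nearly all actives have a fitted effect of over 35% in size.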 In outline: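 Deubiquitinase activity followed as kinetic rhodamine fluorescence release from 150 nM Ub-Rho. 1 nM USP1/UAF1 with compound, after 15 min room-temperature preincubation, in HEPES pH 7.8 buffer containing TCEP, EDTA, BSA and Tween-20.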
Ubiquitin carboxyl-terminal hydrolase 1 (Homo sapiens), sequence (O94782 whole entry, looked up): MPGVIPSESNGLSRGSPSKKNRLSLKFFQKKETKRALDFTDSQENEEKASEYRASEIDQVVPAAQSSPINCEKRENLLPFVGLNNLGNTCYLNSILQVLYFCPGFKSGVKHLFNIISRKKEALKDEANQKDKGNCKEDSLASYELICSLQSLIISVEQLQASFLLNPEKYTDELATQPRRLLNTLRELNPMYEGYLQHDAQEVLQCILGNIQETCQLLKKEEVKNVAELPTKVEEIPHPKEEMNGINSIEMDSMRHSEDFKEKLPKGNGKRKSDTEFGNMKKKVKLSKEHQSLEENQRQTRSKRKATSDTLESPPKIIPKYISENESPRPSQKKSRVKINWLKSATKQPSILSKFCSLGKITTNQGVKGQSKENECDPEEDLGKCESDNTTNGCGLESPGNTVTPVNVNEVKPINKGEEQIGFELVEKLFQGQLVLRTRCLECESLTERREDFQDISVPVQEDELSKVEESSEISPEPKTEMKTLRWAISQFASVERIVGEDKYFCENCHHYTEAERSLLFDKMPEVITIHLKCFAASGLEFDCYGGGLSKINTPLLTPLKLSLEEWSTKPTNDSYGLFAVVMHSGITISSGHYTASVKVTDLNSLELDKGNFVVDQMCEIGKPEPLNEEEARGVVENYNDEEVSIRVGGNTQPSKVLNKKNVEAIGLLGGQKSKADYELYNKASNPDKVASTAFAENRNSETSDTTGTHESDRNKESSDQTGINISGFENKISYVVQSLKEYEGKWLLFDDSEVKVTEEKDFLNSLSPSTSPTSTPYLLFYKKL

The mark [29] stands for this setting: measured here: cell count channel max response.
[30] abbreviates: measured here: lipid channel max response.

We go through four compounds from PubChem BioAssay (NCATS).

Several values for one entry are separate records, joined by “and”; a condition that tells them apart may be missing. Equal entries are not always repeated. Records with an inconclusive call do not appear. Activity calls are given as the source filed them. Unless noted, calls come from the whole dose curve; as a rule, active = well fitted curve in the direction sought with a large enough effect; inconclusive = small, poorly fitted or top-dose-only effect, or another doubt; inactive = no such curve, though single readings can be large; an effect the other way counts as inactive or inconclusive.

Nucleoprotein (Lymphocytic choriomeningitis virus (strain Armstrong)), sequence (P09992 whole entry, looked up): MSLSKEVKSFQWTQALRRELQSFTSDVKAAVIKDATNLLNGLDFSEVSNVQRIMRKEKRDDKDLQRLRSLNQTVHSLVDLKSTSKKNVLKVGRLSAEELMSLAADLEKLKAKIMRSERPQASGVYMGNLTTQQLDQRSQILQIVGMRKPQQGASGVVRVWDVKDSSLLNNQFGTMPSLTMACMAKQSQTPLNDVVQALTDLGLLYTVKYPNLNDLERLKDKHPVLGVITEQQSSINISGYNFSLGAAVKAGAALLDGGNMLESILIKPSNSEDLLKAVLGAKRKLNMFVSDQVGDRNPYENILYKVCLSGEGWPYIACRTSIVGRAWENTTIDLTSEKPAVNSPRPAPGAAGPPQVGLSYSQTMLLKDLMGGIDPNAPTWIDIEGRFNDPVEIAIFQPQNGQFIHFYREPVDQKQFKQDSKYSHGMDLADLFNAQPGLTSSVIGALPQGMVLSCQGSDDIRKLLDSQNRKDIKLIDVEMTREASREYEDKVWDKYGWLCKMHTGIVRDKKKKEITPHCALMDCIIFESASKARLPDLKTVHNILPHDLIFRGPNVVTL
Cytochrome P450 3A4 (Homo sapiens), sequence (P08684 whole entry, looked up): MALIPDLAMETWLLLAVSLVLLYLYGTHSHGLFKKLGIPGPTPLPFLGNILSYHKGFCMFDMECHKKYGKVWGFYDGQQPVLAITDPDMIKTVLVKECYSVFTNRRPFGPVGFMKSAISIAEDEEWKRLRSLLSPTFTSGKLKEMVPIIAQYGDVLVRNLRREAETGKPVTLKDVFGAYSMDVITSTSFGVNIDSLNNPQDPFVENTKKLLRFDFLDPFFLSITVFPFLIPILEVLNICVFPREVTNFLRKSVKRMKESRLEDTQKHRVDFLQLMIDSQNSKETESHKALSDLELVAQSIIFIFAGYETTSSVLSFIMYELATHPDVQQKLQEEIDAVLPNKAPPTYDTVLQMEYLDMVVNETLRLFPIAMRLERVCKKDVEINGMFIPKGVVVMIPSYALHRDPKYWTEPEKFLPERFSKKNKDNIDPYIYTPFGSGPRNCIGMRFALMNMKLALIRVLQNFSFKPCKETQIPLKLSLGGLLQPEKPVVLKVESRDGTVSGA
Chromobox protein homolog 1 (Homo sapiens), sequence (P83916 whole entry, looked up): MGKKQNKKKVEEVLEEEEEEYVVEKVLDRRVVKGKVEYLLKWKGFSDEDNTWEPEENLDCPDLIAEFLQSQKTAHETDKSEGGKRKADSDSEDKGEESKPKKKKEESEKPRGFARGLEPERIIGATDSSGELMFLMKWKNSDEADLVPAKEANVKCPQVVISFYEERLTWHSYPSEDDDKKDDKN
D(1A) dopamine receptor (Homo sapiens), sequence (P21728 whole entry, looked up): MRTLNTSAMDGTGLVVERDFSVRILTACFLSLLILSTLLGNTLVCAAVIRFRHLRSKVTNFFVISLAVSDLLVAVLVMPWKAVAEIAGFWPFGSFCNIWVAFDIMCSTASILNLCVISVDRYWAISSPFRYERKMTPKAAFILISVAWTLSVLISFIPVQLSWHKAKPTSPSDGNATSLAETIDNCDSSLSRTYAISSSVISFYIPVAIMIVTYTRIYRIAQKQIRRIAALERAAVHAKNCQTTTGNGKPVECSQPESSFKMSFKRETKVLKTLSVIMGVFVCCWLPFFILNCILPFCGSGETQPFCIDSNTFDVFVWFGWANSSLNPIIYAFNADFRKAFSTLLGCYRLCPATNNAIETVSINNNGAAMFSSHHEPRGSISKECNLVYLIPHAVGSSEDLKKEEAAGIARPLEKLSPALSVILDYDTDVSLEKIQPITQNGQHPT
RecQ-like DNA helicase BLM (Homo sapiens), sequence (P54132 whole entry, looked up): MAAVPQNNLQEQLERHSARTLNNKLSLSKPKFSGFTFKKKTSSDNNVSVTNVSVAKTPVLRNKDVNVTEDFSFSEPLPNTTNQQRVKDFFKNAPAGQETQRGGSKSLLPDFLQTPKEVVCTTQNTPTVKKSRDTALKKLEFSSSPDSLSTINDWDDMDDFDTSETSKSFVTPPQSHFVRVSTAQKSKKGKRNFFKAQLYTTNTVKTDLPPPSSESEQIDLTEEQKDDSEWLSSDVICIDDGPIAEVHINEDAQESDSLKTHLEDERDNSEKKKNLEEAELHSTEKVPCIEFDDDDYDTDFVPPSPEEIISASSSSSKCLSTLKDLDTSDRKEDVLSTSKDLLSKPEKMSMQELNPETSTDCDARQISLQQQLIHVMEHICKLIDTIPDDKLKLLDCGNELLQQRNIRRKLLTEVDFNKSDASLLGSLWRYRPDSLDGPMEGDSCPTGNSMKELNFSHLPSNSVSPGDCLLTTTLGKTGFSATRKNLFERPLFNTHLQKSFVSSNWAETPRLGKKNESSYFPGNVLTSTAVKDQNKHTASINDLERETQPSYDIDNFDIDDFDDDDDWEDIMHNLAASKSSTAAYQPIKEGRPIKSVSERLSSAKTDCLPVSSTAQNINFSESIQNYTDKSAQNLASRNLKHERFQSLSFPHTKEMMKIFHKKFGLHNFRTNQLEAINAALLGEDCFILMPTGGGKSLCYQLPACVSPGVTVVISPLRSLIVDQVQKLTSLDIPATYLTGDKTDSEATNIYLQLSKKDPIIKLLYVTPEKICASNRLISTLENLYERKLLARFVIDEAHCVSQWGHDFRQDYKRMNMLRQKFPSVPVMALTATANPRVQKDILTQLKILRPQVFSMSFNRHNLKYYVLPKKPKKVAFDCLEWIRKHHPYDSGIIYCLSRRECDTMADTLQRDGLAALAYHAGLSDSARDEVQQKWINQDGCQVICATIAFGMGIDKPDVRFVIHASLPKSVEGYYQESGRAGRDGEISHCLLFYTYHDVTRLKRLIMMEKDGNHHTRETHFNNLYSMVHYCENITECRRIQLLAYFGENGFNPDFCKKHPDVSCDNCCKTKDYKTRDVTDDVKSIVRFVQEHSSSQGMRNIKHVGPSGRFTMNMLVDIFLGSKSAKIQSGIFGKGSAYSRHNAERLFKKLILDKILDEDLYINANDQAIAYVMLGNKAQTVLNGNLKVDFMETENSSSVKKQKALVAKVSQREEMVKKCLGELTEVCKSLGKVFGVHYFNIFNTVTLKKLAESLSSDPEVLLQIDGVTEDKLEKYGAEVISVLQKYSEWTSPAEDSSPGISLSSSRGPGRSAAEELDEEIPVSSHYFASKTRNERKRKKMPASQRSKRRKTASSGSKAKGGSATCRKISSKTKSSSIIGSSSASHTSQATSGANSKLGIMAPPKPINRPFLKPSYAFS
Arylsulfatase A (Homo sapiens), sequence (P15289 whole entry, looked up): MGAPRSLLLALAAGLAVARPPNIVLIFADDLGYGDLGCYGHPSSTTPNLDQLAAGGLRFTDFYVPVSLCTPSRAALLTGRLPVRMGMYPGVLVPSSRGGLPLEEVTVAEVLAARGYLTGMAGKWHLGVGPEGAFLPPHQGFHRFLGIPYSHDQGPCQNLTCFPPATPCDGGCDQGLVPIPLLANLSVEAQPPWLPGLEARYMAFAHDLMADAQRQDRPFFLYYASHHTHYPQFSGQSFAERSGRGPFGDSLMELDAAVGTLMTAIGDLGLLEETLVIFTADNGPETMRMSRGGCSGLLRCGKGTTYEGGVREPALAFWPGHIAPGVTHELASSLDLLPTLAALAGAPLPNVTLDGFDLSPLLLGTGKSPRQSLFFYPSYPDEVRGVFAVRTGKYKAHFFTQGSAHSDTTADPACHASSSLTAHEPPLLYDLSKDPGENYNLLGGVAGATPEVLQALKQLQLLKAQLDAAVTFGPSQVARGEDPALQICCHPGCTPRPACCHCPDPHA

On to `CCCC1O[C@@H]2C[C@H]3[C@@H]4CCC5=CC(=O)C=C[C@]5(C)[C@H]4[C@@H](O)C[C@]3(C)[C@]2(C(=O)CO)O1` (stereo partly specified), for which the compound was classed as inactive in assay [1], in assay [2], in [3], in [9] and in [11]. Further, the Potency result in assay [4], in [5], in assay [6], in assay [7], in assay [8] and in [10] was “inactive” each time. Moreover, in assay [12], the Potency result was “inactive”. In addition, in assay [13], the activity change, negative = inhibition is -23.4%.
On to `CNCC[C@H](Oc1ccc(C(F)(F)F)cc1)c1ccccc1`, for which the Potency was 12.6 µM (active) and 10 µM (active) in assay [14]; 12.6 µM (active) in assay [16]; 4.47 µM (active) in [17]; 1.17 µM (active) in assay [21]; 14.1 µM (active) in assay [24]. In addition, the outcome in assay [1], in assay [19] and in assay [23] was inactive. In addition, the activity change, negative = inhibition in [15] (at 25.7 µM (top of the series)) is -1.04% (inactive). Further, the max response in assay [15] (setting [29]) amounted to 11.3%; in assay [15] (setting [30]) it was 10.4%. In addition, the Potency entry in assay [18], in [20], in assay [22], in assay [25], in [4] and in assay [5] was “inactive” each time. The Potency entry in [6] and in assay [7] was “inactive” each time.
Consider `C=C1C2C[C@]3(C4CC5[C@@]6(C)CC[C@H](O)[C@@]5(C3CC2=O)C4[N+]([O-])(CC)C6)[C@@H]1O` (stereo partly specified), for which the Potency entry in assay [4], in [5], in [6], in [7] and in assay [26] was “inactive” in each case.
As for `CN[C@@H](Cc1c[nH]c2ccccc12)C(=O)O`, the Potency result in [27], in [28], in assay [4], in assay [5], in [6] and in [7] was “inactive” in each case. In [15] (at 57.5 µM (top of the series)), the activity change, negative = inhibition was 2.25% (inactive). The max response is -7.03% in [15] (setting [29]) and 3.12% in [15] (setting [30]).
